Compound activity from PubChem BioAssay.
NALP1 yeast inh = NALP1 inflammasome inhibitors in reconstituted yeast, colorimetric, S. cerevisiae, triplicate retest. S. cerevisiae NALP1/ASC/caspase-1 growth, X-gal OD620, 72 h. inhibition, % at 10 µM. 280,000 compounds, 0.61% hits. AID 2071, 2009; in the data active = inhibition mostly above about 24%, no sharp cut-off; inactive = mostly below about 32%
tim10-1 inh = growth inhibitors of tim10-1 mutant yeast, primary screen, luminescence, uHTS; inhibition, % at 20 µM; S. cerevisiae tim10-1 ts strain growth, BacTiter-Glo, 24 h; 330,000 compounds, 2.2% hits; AID 463190, 2010;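 active = inhibition of at least 40%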;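 also: mutant grown at 25 °C; 0% = DMSO wells with yeast and 100% = wells holding no yeast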
tim23-1 inh = growth inhibitors of tim23-1 mutant yeast, primary screen, luminescence, uHTS | AID 463212, 2010 | 330,000 compounds, 1.3% hits | S. cerevisiae tim23-1 growth, BacTiter-Glo luminescence, 24 h | inhibition, % at 20 µM;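 active = growth inhibition of the mutant yeast at or above 50%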;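 also: temperature-sensitive mutant grown at 25 °C; plate controls were DMSO-treated mutant yeast for no effect and medium wells lacking yeast for full effect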
NALP3 yeast inh = NALP3 inflammasome inhibitors in reconstituted yeast, primary screen, luminescence, uHTS; Yeast reconstituted NLRP3/ASC/caspase-1, beta-gal luminescence, 24 h; inhibition, % at 10 µM; 330,000 compounds, 0.39% hits; AID 2825, 2010;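 active = inhibition of 50% or more; inactive = inhibition below 50%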;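 also: plate controls were induced DMSO wells for no effect and uninduced yeast grown without galactose for full effect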
TIM10 inh = growth inhibitors of isogenic TIM10 control yeast, primary screen, counter-screen for tim10-1 yeast inhibitor project, luminescence, uHTS. 330,000 compounds, 1.4% hits. inhibition, % at 10 µM. S. cerevisiae TIM10 strain growth, BacTiter-Glo luminescence, 24 h;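 active = inhibition of 40% or more at the single tested concentration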;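 also: wild-type TIM10 isogenic control strain grown at permissive 25 °C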
Starred values were filed as active, the others as inactive. Only some compounds are listed: those with a hit (about 4% of all), similar ones and a draw of the others.

For COc1cccc(C(=O)O/N=C(\N)c2ccc([N+](=O)[O-])cc2)c1 the results were NALP1 yeast inh -24, tim10-1 inh 27, tim23-1 inh 1, NALP3 yeast inh 4 and TIM10 inh -4.
O=c1cc(CNCCCO)c2ccccc2[nH]1 was read as NALP1 yeast inh 26*, tim10-1 inh -10, tim23-1 inh 9, NALP3 yeast inh 4 and TIM10 inh 2.
For O=C1/C(=C/c2cccnc2)Oc2cc(OS(=O)(=O)c3ccc(Cl)cc3)ccc21 the results were NALP1 yeast inh 41*, tim10-1 inh 21, tim23-1 inh 4, NALP3 yeast inh 15 and TIM10 inh 26.
Cc1cc(C)nc(NC(=S)NC(=O)c2ccccc2)n1 was read as NALP1 yeast inh -14, tim10-1 inh -10, tim23-1 inh 8, NALP3 yeast inh 22 and TIM10 inh -10.
COCCNC(=O)c1cccc(OC2CCN(Cc3ccc(Cl)c(F)c3)CC2)c1 was read as NALP1 yeast inh 0, tim10-1 inh -12, tim23-1 inh -1, NALP3 yeast inh 19 and TIM10 inh -12.
`CCc1ccc(NC(=O)c2ccccc2NC(=O)C2CCCO2)cc1` (centres undefined) gave NALP1 yeast inh 43*, tim10-1 inh 30, tim23-1 inh 23, NALP3 yeast inh -13 and TIM10 inh 25.
`CC1CCCCC12NC(=O)N(CC(=O)Nc1ccccc1-c1ccccc1)C2=O` (centres undefined) gave NALP1 yeast inh 37*, tim10-1 inh 19, tim23-1 inh 10, NALP3 yeast inh 17 and TIM10 inh -5.
Screening CCOC(=O)c1c(C)n(-c2ccccc2)c2ccc(OCCN(C)C)cc12 returned NALP1 yeast inh 44*, tim10-1 inh 24, tim23-1 inh 14, NALP3 yeast inh 12 and TIM10 inh 7.
`C/C(=N\Nc1nc(C)cc(-c2ccccc2)n1)c1ccccc1` gave NALP1 yeast inh 4, tim10-1 inh -5, tim23-1 inh -2, NALP3 yeast inh 28 and TIM10 inh 8.
`Cc1ccc(Nc2ncc3c(n2)CC(C)(C)CC3=O)cc1` gave NALP1 yeast inh 20, tim10-1 inh -3, tim23-1 inh 10, NALP3 yeast inh 32 and TIM10 inh 16.
Screening O=C(Cc1ccccc1)Oc1coc(CSc2ncccn2)cc1=O returned NALP1 yeast inh -4, tim10-1 inh 6, tim23-1 inh 26, NALP3 yeast inh -11 and TIM10 inh 19.
Screening OC(COC(c1ccc(Cl)cc1)c1ccc(Cl)cc1)CN1CCN(c2ccccn2)CC1 (centres undefined) returned NALP1 yeast inh 45*, tim10-1 inh 27, tim23-1 inh -28, NALP3 yeast inh 19 and TIM10 inh 36.
`Cc1cccc2sc(N(CCCN(C)C)C(=O)c3sc4ccccc4c3Cl)nc12` gave NALP1 yeast inh 54*, tim10-1 inh 20, tim23-1 inh 11, NALP3 yeast inh 23 and TIM10 inh 16.
For O=C(Nc1nc2ccccc2[nH]1)c1ccc(F)cc1 the results were NALP1 yeast inh 14, tim10-1 inh 9, tim23-1 inh 8, NALP3 yeast inh 18 and TIM10 inh 13.
`COc1ccc(NC(=O)COc2nc(N(C)C)nc(N(C)C)n2)cc1` gave NALP1 yeast inh 28*, tim10-1 inh 18, tim23-1 inh 5, NALP3 yeast inh 20 and TIM10 inh 7.
For CN(C)S(=O)(=O)c1cc(NC(=O)COC(=O)CC2Sc3ccccc3NC2=O)ccc1Cl (centres undefined) the results were tim10-1 inh 3, tim23-1 inh 11, NALP3 yeast inh 10 and TIM10 inh -1.
For Cc1cc(C)c(S(=O)(=O)Nc2cc(SCC(=O)O)c(O)c3ccccc23)cc1C the results were NALP1 yeast inh 49*.
Screening CC(=O)c1c(C)[nH]c(C(=O)NCCc2c[nH]c3ccccc23)c1C returned NALP1 yeast inh 5, tim10-1 inh -7, tim23-1 inh -7, NALP3 yeast inh 1 and TIM10 inh 4.
For CNC(=O)Nc1cccc2cccnc12 the results were NALP1 yeast inh 44*, tim10-1 inh -12, tim23-1 inh 8, NALP3 yeast inh -5 and TIM10 inh -7.
CCOC(=O)c1ccccc1NS(=O)(=O)c1ccc(OCC)cc1 was read as NALP1 yeast inh 30*, tim10-1 inh 28, tim23-1 inh 24, NALP3 yeast inh 27 and TIM10 inh 6.
COCCCN1C(=O)C(=O)/C(=C(/O)c2ccc(OC)cc2)C12C(=O)N(C)c1ccccc12 (centres undefined) was read as NALP1 yeast inh 39*, tim10-1 inh 5, tim23-1 inh 10, NALP3 yeast inh 12 and TIM10 inh 12.
Screening O=C(COC(=O)c1ccc2ccccc2c1O)NCC(F)(F)F returned NALP1 yeast inh -1, tim10-1 inh -11, tim23-1 inh 7, NALP3 yeast inh 0 and TIM10 inh -19.
Screening C(=C\c1nc(-c2ccccc2)no1)/c1ccccc1 returned NALP1 yeast inh 41, tim10-1 inh -3, tim23-1 inh 7, NALP3 yeast inh 10 and TIM10 inh 8.
For Cc1cc(C)c(S(=O)(=O)c2cccc(C)c2C)c(=O)[nH]1 the results were NALP1 yeast inh 33*, tim10-1 inh 19, tim23-1 inh 10, NALP3 yeast inh 7 and TIM10 inh -3.
For COc1ccc(Cc2nnc(N/N=C/c3ccc(O)cc3O)[nH]c2=O)cc1OC the results were NALP1 yeast inh 8, tim10-1 inh 28, tim23-1 inh 23, NALP3 yeast inh 18 and TIM10 inh 13.
`CCOC(=O)C1=C(CSc2nc(-c3ccncc3)ccc2C#N)OC(N)=C(C#N)C1c1cccnc1` (centres undefined) gave NALP1 yeast inh -7, tim10-1 inh 19, tim23-1 inh 11, NALP3 yeast inh -8 and TIM10 inh 20.
OC(COc1ccc(OCc2ccccc2)cc1)CN1CCOCC1 (centres undefined) was read as NALP1 yeast inh 39*, tim10-1 inh 4, tim23-1 inh 17, NALP3 yeast inh 22 and TIM10 inh -5.
COc1ccc(C(=S)N2CCCCC2)cc1Br was read as NALP1 yeast inh 8, tim10-1 inh 31, tim23-1 inh 28, NALP3 yeast inh 3 and TIM10 inh 1.
O=C(NC(=S)Nc1ccccc1N1CCN(C(=O)c2ccccc2)CC1)c1ccccc1F was read as NALP1 yeast inh 12, tim10-1 inh 29, tim23-1 inh 33, NALP3 yeast inh 8 and TIM10 inh 25.
`O=C(Oc1ccc(Cl)c2cccnc12)c1cccc([N+](=O)[O-])c1` gave NALP1 yeast inh 58*, tim10-1 inh 19, tim23-1 inh 29, NALP3 yeast inh -6 and TIM10 inh 1.
For NC(=O)c1cnn2c(-c3ccc(Cl)cc3Cl)ccnc12 the results were NALP1 yeast inh 14, tim10-1 inh 15, tim23-1 inh 42, NALP3 yeast inh -14 and TIM10 inh -12.
